Most compounds without a hit are left out; they make up all but 2.4% or so of the library.
Pol beta inh: DNA polymerase beta (human) inhibition | P06746 | Pol beta primer extension/strand displacement, fluorescence kinetic | Potency, µM (highest dose often 114 µM), inactives show at the highest dose activity change, negative = inhibition, hits mostly inhibitors | 340,000 compounds, 1.3% hits | AID 485314; note: % is set by controls: 0 for no effect and ±100 for the full control effect
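Values derive from four-parameter Hill fits of normalized kinetic data: reads at 0 and 10 min following addition of 50 nM substrate to 10 nM Pol beta preincubated 15 min with compound.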
Pol iota inh: DNA polymerase iota (human) inhibition; Pol iota fluorescent replication assay, 10 min; Potency, µM (highest dose often 115 µM), without a hit: at the highest dose activity, negative = inhibition, actives largely listed as inhibitors; Q9UNA4; 390,000 compounds, 1% hits
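Pol iota at 10 nM preincubated 15 min with compounds at room temperature; reaction started with fluorescent substrate, 50 nM final. Fluorescence read kinetically at 0 and 10 min; buffer-only wells as negative control.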
GLS inhibitor: inhibitors of human glutaminase (GLS); AID 624170; 410,000 compounds, 0.21% hits; Potency, µM (highest dose often 45.5 µM), for the others: at the highest dose activity change, negative = inhibition, actives largely listed as inhibitors; GLS enzymatic activity, qHTS titration; note: % is set by controls: 0 for no effect and ±100 for the full control effect
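Assay buffer: 45 mM KH2PO4 pH 8.2, 0.02% Tween-20. hKGA acts on L-glutamine (1 mM solution added); product glutamate is reported by an oxidase/peroxidase Amplex Red coupling, with fluorescence taken at baseline and 30 min.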
POLK inh: blocks human DNA polymerase kappa activity; purified Pol kappa, fluorescent DNA synthesis assay, 10 min; AID 588579; 400,000 compounds, 0.53% hits; Potency, µM (titrated, usually from 107 µM), for inactives: at the highest dose activity, negative = inhibition, actives largely listed as inhibitors; Q9UBT6; note: % is set by controls: 0 for no effect and ±100 for the full control effect
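Activity was followed as the change in fluorescence between reads at 0 and 10 min after starting the reaction with 50 nM substrate. Beforehand, 10 nM polymerase had been preincubated with compound for 15 min at room temperature.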
Pol eta inh: DNA polymerase eta (human) inhibition | 390,000 compounds, 1.2% hits | Q9Y253 | recombinant Pol eta, fluorescent DNA replication assay | Potency, µM (doses to about 114 µM), inactives show at the top dose activity change, negative = inhibition, actives largely listed as inhibitors; note: % is set by controls: 0 for no effect and ±100 for the full control effect
Target sequence (Q9Y253 whole entry, looked up): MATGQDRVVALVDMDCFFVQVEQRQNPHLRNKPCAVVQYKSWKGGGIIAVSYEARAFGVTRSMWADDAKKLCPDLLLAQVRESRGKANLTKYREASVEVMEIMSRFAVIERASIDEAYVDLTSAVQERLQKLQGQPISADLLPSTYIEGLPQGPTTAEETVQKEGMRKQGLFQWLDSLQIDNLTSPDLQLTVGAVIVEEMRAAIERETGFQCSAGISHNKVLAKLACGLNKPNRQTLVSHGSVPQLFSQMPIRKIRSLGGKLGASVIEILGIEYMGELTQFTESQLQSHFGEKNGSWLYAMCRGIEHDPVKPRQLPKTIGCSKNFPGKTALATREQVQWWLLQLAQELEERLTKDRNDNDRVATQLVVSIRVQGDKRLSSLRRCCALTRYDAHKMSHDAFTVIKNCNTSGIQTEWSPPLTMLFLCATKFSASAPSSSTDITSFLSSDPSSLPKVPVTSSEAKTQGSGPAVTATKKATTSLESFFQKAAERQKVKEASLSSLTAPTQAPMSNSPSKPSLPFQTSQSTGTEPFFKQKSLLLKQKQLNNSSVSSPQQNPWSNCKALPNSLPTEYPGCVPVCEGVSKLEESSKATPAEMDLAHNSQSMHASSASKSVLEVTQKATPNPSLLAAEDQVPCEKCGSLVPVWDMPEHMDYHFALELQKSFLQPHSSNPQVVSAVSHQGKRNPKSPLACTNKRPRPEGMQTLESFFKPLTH
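Pol eta at 10 nM preincubated with compounds 15 min at room temperature; reaction started with fluorescent substrate (50 nM final) and read kinetically at 0 and 10 min.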
APE1 inh: blocks human APE1 abasic DNA cleavage | P27695 | recombinant APE1, TAMRA/BHQ-2 abasic DNA cleavage fluorescence | Potency, µM (doses to about 65.8 µM), without a hit: at the highest dose activity change, negative = inhibition, most hits filed as inhibitors | 350,000 compounds, 0.35% hits | AID 2517;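 note: plate controls were vehicle for no effect and reference inhibitor for full effect; nearly all actives have a fitted effect of over 55% in size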
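Step 1: APE1 (0.75 nM) with compound, 15 min RT. Step 2: add 50 nM fluorophore/quencher THF duplex. Step 3: three fluorescence reads 60 s apart (525/598 nm); read 3 minus read 1 = reaction progress.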
An asterisk follows results filed as active; ? = inconclusive; nt = no result shown; [ ] = another dose, or the depositor's remark. Calls come from the whole dose curve; as a rule, active = well fitted curve in the direction sought with a large enough effect; inconclusive = small, poorly fitted or top-dose-only effect, or another doubt; inactive = no such curve, though single readings can be large; an effect the other way counts as inactive or inconclusive. Potency is the fitted concentration of half-maximal effect.

SMILES | Pol beta inh | Pol iota inh | GLS inhibitor | POLK inh | Pol eta inh | APE1 inh
Cc1ccccc1OCC(=O)OCC(=O)Nc1ccc(Cl)cn1 | nt | 23% | 3% | -17% | -20% | 44%
Cc1ccn2c(=O)nc(SCC(=O)c3ccccc3)nc2c1 | nt | 45µM* | 10% | -22% | 20µM* | -10%
O=C1N=C(N2CCN(c3ccccc3)CC2)S/C1=C\c1ccco1 | 13µM* | 45µM* | 17% | -20%[60.1 µM] | ? | ?
Cc1ccc(-n2c(SCC(=O)NCc3ccco3)nc3c([nH]c4ccccc43)c2=O)cc1 | 0% | -1% | 4% | -7% | 2% | 1%
COc1ccc(S(=O)(=O)N2CCOCC2)cc1NC(=O)c1ccccc1C | 50% | 19% | 8% | -1% | 8% | 8%
N#C/C(=C\c1ccccc1O)C(=O)Nc1cccnc1 | 3% | 89µM* | 3% | -26% | ? | -3%
CCOC(=O)CN1C(=O)S/C(=C/c2ccc(C)o2)C1=O | -21% | 77% | 4% | -15% | -12% | 34%
CCN1/C(=C\c2ccc3cc(C)ccc3[n+]2CC)Sc2cc(C)c(C)cc21 | 50µM* | nt | -1% | -29% | ? | 0%
COc1cc(C(=O)O)c2c(c1C)OC(=O)c1c(C)cc(O)c(C=O)c1O2 | nt | -27% | 5.6µM* | -23% | 3% | nt
Cc1ccc(-n2nc3ccc(NC(=O)c4ccco4)cc3n2)cc1 | 25µM* | ? | -10% | -41% | ? | -13%
COc1ccccc1NC(=O)CSc1nc(O)cc(=O)n1-c1ccccc1OC | ? | 40µM* | -1% | -37% | -5% | 1%
O=C(NC1=C(NC2CCS(=O)(=O)C2)C(=O)c2ccccc2C1=O)c1ccccc1 (stereo unspecified) | ? | 35µM* | 18% | -4% | 79µM* | -4%
COc1ccc(C(=O)Nc2cccc3cccnc23)cc1OC | 24% | 5%[58.9 µM] | 7% | -10% | -8% | -9%
Cc1cc(=O)[nH]c(SCC(=O)NCC2CCCCC2)c1C#N | 6% | 25% | 1% | 1% | -1% | 0%
COc1ccccc1CNc1nc2cc(-c3sccc3C)sc2c(=O)n1C | nt | nt | -3% | nt | nt | nt
CC#CCC(CC#CC)c1nc2ccccc2c(=O)n1N | 0% | 70% | -9% | -5% | 3% | 0%
COc1cc(/C=C/C(=O)OCC(=O)Nc2ccc(C)cc2[N+](=O)[O-])ccc1O | 10% | ? | 5.6µM* | -13% | ? | 2%
CCCCN1C(=O)NC(NC(=O)c2ccco2)(C(F)(F)F)C1=O (stereo unspecified) | 29% | 28% | -5% | -25% | -18% | 14%
O=C1N=C(N2CCN(c3ccccc3)CC2)S/C1=C/c1ccco1 | ? | 45µM* | 23% | ? | -16% | -7%
O=C(O)C1(C(=O)O)CCC1.[NH2-].[NH2-].[Pt+2] | nt | nt | nt | 8.9µM* | nt | 11µM*
CCc1ccc(NC(=O)C2CC=CCC2C(=O)O)cc1 (stereo unspecified) | -15% | 9% | 1% | 1% | -6% | -4%
O=C(O)C1C2C=CC(C2)C1C(=O)NCCc1ccncc1 (stereo unspecified) | 50µM* | -13% | -14% | -19% | ? | ?
O=C(O)COc1cccc2nsnc12 | 11% | ? | -3% | -8% | ? | 7%
CC(=O)N(C)c1ccc(N=Cc2c(O)ccc3ccccc23)cc1 | 0% | 71µM* | 17% | -6% | -4% | 17%
Cc1ccc(NS(=O)(=O)c2ccc3[nH]c(=O)oc3c2)cc1Cl | nt | -2% | 7% | -2% | -17% | -12%
SMILES | Pol beta inh | Pol iota inh | GLS inhibitor | POLK inh | Pol eta inh | APE1 inh
CCOc1ccc(N(CC(=O)NC(C)(C)C)S(=O)(=O)c2c(C)noc2C)cc1 | ? | 4% | -2% | -13% | -12% | 7%
O=C(Oc1ccc(-c2nccc(-c3ccccn3)n2)cc1)c1cccc(C(F)(F)F)c1 | 1% | -9% | -11% | -11% | -17% | -5%
CCc1ccc(N2CC(C(=O)N(CC)CC(=O)Nc3c(F)cccc3F)CC2=O)cc1 (stereo unspecified) | nt | nt | 0% | nt | 2% | nt
Cc1ccc(C)c(OCc2nnc(NC(=O)c3ccco3)s2)c1 | ? | 7% | 0% | -12% | ? | 0%
CCCc1nc2sc3c(SCC(=O)NCc4ccco4)ncnc3c2c2c1CCC2 | 10µM* | ? | ? | 28µM* | 14µM* | ?
Cc1cc(C)c2nc(-c3ccccn3)cc(C(=O)Nc3ccc(S(=O)(=O)Nc4cc(C)on4)cc3)c2c1 | 50µM* | ? | -7% | ? | 28µM* | ?
Cc1ccc(CNC(=O)c2ccc3c(=O)n(CCCN4CCCC4=O)c(=S)[nH]c3c2)cc1 | 32µM* | 29% | nt | -8% | 4% | 2%
COc1ccc(Cn2c(SCc3ccc(C(=O)NCc4ccc(C)cc4)cc3)nc3cccnc32)cc1 | 13% | 79µM* | -1% | -36% | -5% | nt
Cc1cccc(C(=O)Nc2nnc(S(=O)(=O)N(C)Cc3ccc(Cl)cc3)s2)c1 | 24% | 89µM* | 5% | -1% | -11% | nt
CCCc1nc2sc3ccccc3c(=O)c2c(=O)n1Cc1ccco1 | 50µM* | ? | 10% | ? | ? | -15%
CN1C(=O)C(CC(=O)Nc2ccc(Cl)cc2)N(Cc2ccco2)C1=S (stereo unspecified) | -28% | ? | -3% | -11% | -9% | -11%
Cc1ccc(S(=O)(=O)N(CC(=O)N/N=C/c2ccco2)Cc2ccccc2)cc1 | -16% | 57% | 3% | 14% | -18% | 11%
CCc1ccc(N2CC(C(=O)NC3CC3)CC2=O)cc1 (stereo unspecified) | -11% | 86% | -2% | -10% | -20% | 17%
CCN(CC)CCCNc1nc2ccccc2c2nc(-c3ccncc3)nn12 | 35µM* | ? | -20% | ? | 20% | -16%
CCOC(=O)Cc1csc(N/N=C\c2cccc(Br)c2)n1 | 5% | 126% | 20µM* | -2% | -17% | 5%
CC1CC1C(=O)OCC(=O)Nc1ccc2[nH]c(=O)[nH]c2c1 (stereo unspecified) | 25µM* | 40µM* | -11% | -22% | 50µM* | -9%
COc1ccc(/C(C)=N/Nc2ccc(F)cc2F)c(O)c1 | 0% | 131% | -6% | -3% | -12% | 0%
COc1ccc(/C=C2\SC(=O)N(CC(=O)Nc3cccnc3)C2=O)cc1OC | 2% | 26% | -3% | 0% | -13% | -5%
O=C(O)CC1CCC(=C(Cl)Cl)C1 (stereo unspecified) | ? | ? | -23% | -16% | 50µM* | ?
CC[N+]1=C(C)C(C)(C)c2cc(C)ccc21 | -24% | ? | 12% | -11% | ? | 10µM*
C=C(CCC12O[C@H](C(=O)O)[C@@](O)(C(=O)O)[C@](C(=O)O)(O1)[C@H](OC(=O)/C=C/[C@@H](C)C[C@@H](C)CC)[C@H]2O)[C@@H](OC(C)=O)[C@H](C)Cc1ccccc1 | nt | nt | nt | 3.5µM* | nt | -6%

Screening results as filed in PubChem.
